Assay results: PubChem BioAssay (EPA / NIEHS)
Calls of active or inactive are those of the source. Rule for the calls: active = hit-call score of the fitted dose curve at least 0.9, where 1 is the maximum; inactive = score below 0.9.

Key:
[1] = target: Hypoxia-inducible factor 1-alpha (Homo sapiens) (UniProt Q16665); test: ATG_HIF1a_CIS: Attagene CIS-FACTORIAL HepG2 Assay for human Hypoxia Inducible Factor 1 (HIF1A) (AID 2282951); conditions: HepG2 Attagene cis-factorial HIF1a reporter transcription; actives raise or lower the signal
Method in brief: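 In this multiplexed cell assay, HepG2 cells bearing transfected cis reporters are dosed for 24 h and reporter mRNA is read by RT-PCR plus capillary electrophoresis; signal increases and decreases are both scored against DMSO.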

[2] = target: Hepatocyte nuclear factor 6 (Homo sapiens) (UniProt Q9UBC0); test: ATG_HNF6_CIS: Attagene CIS-FACTORIAL HepG2 Assay for human Hepatocyte Nuclear Factor 6 (HNF6) (AID 2282952); conditions: HepG2 Attagene cis-factorial HNF6 reporter transcription; actives raise or lower the signal
Method in brief: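 Activity values derive from bidirectional fitting against DMSO of reporter mRNA levels, measured by capillary electrophoresis of labelled RT-PCR products from HepG2 cells exposed 24 h.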

[3] = target: Heat shock factor protein 1 (Homo sapiens) (UniProt Q00613); test: ATG_HSE_CIS: Attagene CIS-FACTORIAL HepG2 Assay for human Heat Shock Transcription Factor 1 (HSE) (AID 2282953); conditions: HepG2 HSE cis-reporter, Attagene RNA transcription; actives raise or lower the signal
Method in brief: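 Liver-derived HepG2 cells carry transiently introduced multiple reporter units governed by cis promoters. Reporter RNA measured 24 h post-dose through reverse transcription, PCR amplification, fluorescent labelling and capillary electrophoresis, normalised to DMSO.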

[4] = ATG_MRE_CIS: Attagene CIS-FACTORIAL HepG2 Assay for human Metal Responsive Element (MRE) (AID 2282954); conditions: HepG2 MRE cis-reporter transcription, Attagene multiplex; actives raise or lower the signal
Method in brief: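 Endogenous MRE-dependent transcription read as reporter mRNA in transiently transfected human HepG2 cells at 24 h. RNA reverse-transcribed, PCR-amplified, labelled and resolved by capillary electrophoresis; gain or loss relative to DMSO.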

[5] = ATG_PBREM_CIS: Attagene CIS-FACTORIAL HepG2 Assay for human Phenobarbital-responsive Enhancer Module (PBREM) (AID 2282955); conditions: HepG2 PBREM cis-reporter, Attagene multiplexed transcription; actives raise or lower the signal
Method in brief: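 After a 24 h incubation with test chemical, transfected HepG2 cells yield total RNA; reporter-specific RT-PCR products are fluorescently labelled, HpaI-digested and resolved by capillary electrophoresis against ROX size standards.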

[6] = ATG_PXRE_CIS: Attagene CIS-FACTORIAL HepG2 Assay for human Pregnane X Receptor Element (PXRE) (AID 2282957); conditions: HepG2 Attagene CIS-FACTORIAL PXRE reporter, mRNA; actives raise or lower the signal
Method in brief: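 Fluorescent capillary electrophoresis of amplified reporter cDNA gave the signal, collected 24 h after dosing HepG2 cells that held transfected cis-element reporter constructs.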

[7] = target: Paired box protein Pax-6 (Homo sapiens) (UniProt P26367); test: ATG_Pax6_CIS: Attagene CIS-FACTORIAL HepG2 Assay for human Paired Box 6 (PAX6) (AID 2282956); conditions: HepG2 CIS-FACTORIAL PAX6 reporter transcription, RNA readout; actives raise or lower the signal
Method in brief: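 Fluorescent RT-PCR products separated by capillary electrophoresis report PAX6-linked promoter mRNA in HepG2 cells 24 h post-dose. Curves fitted bidirectionally, DMSO as negative control.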

[8] = ATG_PPRE_CIS: Attagene CIS-FACTORIAL HepG2 Assay for human Peroxisome Proliferator-activated Response Element (PPRE) (AID 2282958); conditions: HepG2 PPRE cis-element reporter, Attagene transcription factor profiling; actives raise or lower the signal
Method in brief: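 Multiplexed reporter transcription units under cis-regulatory promoters were transfected into HepG2 cells to capture endogenous factor activity. A 24 h incubation preceded RNA isolation and fluorescent RT-PCR fragment analysis.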

[9] = ATG_RORE_CIS: Attagene CIS-FACTORIAL HepG2 Assay for human RAR-related Orphan Receptor Element (RORE) (AID 2282959); conditions: HepG2 Attagene cis-factorial RORE reporter, mRNA; actives raise or lower the signal
Method in brief: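 Fluorescence intensity of reporter-specific cDNA fragments, separated by capillary electrophoresis, gives the signal. Source: HepG2 liver cells transiently transfected with cis-element reporters and exposed 24 h; DMSO-normalized bidirectional fit.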

[10] = ATG_Sox_CIS: Attagene CIS-FACTORIAL HepG2 Assay for human SRY-box transcription factor (SOX) (AID 2282960); conditions: HepG2 Attagene cis-factorial SOX reporter, mRNA; actives raise or lower the signal
Method in brief: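 After 24 h of chemical treatment, transfected HepG2 reporter cells are lysed for total RNA. Transcript levels come from RT-PCR with labelled primer extension and capillary electrophoresis, analysed bidirectionally versus DMSO.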

Measured: AC50

Chain of Hypoxia-inducible factor 1-alpha (Homo sapiens) (Q16665 whole entry, looked up): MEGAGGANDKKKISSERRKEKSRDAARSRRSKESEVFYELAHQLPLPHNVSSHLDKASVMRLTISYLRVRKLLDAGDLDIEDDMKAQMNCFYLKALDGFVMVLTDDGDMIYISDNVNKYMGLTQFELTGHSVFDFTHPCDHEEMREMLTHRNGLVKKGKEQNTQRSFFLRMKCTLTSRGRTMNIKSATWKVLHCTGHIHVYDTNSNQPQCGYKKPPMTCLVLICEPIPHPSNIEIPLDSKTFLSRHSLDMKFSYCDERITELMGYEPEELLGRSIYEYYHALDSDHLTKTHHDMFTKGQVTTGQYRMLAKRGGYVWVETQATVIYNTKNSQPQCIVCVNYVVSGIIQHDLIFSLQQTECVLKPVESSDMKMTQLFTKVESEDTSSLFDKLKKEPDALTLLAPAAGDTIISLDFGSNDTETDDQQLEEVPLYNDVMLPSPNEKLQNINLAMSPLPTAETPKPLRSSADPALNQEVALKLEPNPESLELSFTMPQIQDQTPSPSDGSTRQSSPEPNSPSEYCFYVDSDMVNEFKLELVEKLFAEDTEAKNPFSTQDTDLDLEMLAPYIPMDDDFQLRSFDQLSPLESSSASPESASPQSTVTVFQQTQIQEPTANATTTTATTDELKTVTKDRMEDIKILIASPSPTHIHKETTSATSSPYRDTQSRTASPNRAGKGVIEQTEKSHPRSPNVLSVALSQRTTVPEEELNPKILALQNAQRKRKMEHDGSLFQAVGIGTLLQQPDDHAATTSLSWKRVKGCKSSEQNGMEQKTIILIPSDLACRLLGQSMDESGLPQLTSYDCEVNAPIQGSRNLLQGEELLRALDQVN
Chain of Heat shock factor protein 1 (Homo sapiens) (Q00613 whole entry, looked up): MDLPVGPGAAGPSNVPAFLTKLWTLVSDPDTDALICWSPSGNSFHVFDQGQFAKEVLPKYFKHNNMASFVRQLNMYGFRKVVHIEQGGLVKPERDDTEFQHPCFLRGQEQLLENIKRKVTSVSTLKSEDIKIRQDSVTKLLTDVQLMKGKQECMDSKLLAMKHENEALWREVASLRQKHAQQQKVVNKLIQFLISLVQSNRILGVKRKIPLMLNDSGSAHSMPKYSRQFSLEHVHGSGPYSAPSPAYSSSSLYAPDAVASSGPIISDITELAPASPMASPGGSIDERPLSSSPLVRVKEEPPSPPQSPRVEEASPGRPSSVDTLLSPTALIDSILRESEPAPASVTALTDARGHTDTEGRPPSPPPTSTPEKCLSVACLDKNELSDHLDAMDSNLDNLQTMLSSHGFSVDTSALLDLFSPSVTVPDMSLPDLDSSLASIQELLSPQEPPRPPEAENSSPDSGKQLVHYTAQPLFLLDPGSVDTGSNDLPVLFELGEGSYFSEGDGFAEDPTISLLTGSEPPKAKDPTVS
Chain of Hepatocyte nuclear factor 6 (Homo sapiens) (Q9UBC0 whole entry, looked up): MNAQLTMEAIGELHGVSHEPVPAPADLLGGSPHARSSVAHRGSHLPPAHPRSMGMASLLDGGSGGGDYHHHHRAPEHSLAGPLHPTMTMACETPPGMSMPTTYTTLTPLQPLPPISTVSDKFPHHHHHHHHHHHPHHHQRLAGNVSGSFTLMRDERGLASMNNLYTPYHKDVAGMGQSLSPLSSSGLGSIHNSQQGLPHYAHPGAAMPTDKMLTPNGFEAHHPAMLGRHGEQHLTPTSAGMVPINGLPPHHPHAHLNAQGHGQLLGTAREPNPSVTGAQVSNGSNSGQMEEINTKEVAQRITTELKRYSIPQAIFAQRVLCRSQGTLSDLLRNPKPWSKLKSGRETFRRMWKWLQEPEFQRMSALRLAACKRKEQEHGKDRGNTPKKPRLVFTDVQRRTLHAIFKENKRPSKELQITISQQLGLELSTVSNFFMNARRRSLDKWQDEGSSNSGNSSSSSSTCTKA
Chain of Paired box protein Pax-6 (Homo sapiens) (P26367 whole entry, looked up): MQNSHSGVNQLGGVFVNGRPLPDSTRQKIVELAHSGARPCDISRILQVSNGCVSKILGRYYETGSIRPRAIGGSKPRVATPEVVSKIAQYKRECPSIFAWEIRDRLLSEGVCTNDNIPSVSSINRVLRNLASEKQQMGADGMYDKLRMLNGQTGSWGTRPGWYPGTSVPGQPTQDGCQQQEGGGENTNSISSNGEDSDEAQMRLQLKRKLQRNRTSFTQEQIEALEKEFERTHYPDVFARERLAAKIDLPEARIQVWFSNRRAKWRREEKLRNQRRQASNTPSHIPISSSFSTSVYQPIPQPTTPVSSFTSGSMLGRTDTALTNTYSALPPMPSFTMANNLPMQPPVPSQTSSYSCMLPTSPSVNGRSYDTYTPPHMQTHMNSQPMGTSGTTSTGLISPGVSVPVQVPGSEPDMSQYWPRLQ

CC(C)C1CCC(Cc2ccc(Cl)cc2)C1(O)Cn1cncn1 (stereo not given)
inactive: [1] | [2] | [3] | [5]
active: [4] 11 µM | [6] 1.04 µM

COc1ccc(OC)c(C=O)c1
active: [6] 16.9 µM
not listed: [5] | [9] | [10]
inactive: all other assays above

CCNc1nc(NC(C)(C)C)nc(SC)n1
active: [4] 118 µM | [6] 1.67 µM | [8] 144 µM
not listed: [5] | [10]
inactive: all other assays above

CN(C)P(=O)(N(C)C)N(C)C
not listed: [5]
inactive: all other assays above

CCC(C)(C)c1ccc(O)c(C(C)(C)CC)c1
active: [6] 2.73 µM | [8] 11.1 µM
not listed: [5] | [10]
inactive: all other assays above

COP(=O)(OC)O/C(=C\Cl)c1cc(Cl)c(Cl)cc1Cl
active: [1] 100 µM | [3] 153 µM | [4] 100 µM | [7] 35.2 µM | [6] 1.4 µM | [8] 154 µM | [10] 44.3 µM
inactive: [2] | [9]

OCc1ccco1
active: [6] 39.7 µM
not listed: [5] | [9]
inactive: all other assays above

N#CCCO
not listed: [5]
inactive: all other assays above

ClCc1ccccn1
not listed: [5] | [9]
inactive: all other assays above

CCOC(=O)CP(=O)(OCC)OCC
active: [1] 0.0931 µM | [6] 100 µM
not listed: [5] | [7]
inactive: all other assays above

CC(Br)C(=O)O (stereo not given)
not listed: [4] | [7]
inactive: all other assays above

O=C(Cc1ccccc1)c1ccccc1
active: [6] 27.2 µM
not listed: [5] | [8]
inactive: all other assays above

ClC1(Cl)C2(Cl)C3(Cl)C4(Cl)C(Cl)(Cl)C5(Cl)C3(Cl)C1(Cl)C5(Cl)C24Cl (stereo not given)
active: [6] 0.365 µM
not listed: [5] | [9]
inactive: all other assays above

C=CC#N
not listed: [4] | [8] | [10]
inactive: all other assays above

Oc1c(I)cc(I)cc1I
active: [1] 41.9 µM | [3] 125 µM | [4] 100 µM | [7] 77.1 µM | [8] 64.2 µM | [10] 160 µM
inactive: [2] | [6]

Nc1ccc(Cl)cc1C(=O)c1ccccc1
active: [4] 25.6 µM | [6] 6.6 µM | [9] 15 µM
not listed: [5] | [7]
inactive: all other assays above

ClC1=C(Cl)[C@]2(Cl)[C@H]3[C@H]([C@H]4C=C[C@H]3C4)[C@@]1(Cl)C2(Cl)Cl
inactive: [2] | [3] | [8]
active: [1] 4.66 µM | [4] 3.77 µM | [6] 1.6 µM

C[C@@H](Oc1ccc(Cl)cc1Cl)C(=O)O
not listed: [5] | [8] | [9]
inactive: all other assays above

Clc1nc(Cl)nc(Cl)n1
active: [3] 144 µM | [6] 34.9 µM
not listed: [4]
inactive: all other assays above

NC(=O)O
not listed: [4] | [8] | [9]
inactive: all other assays above

CCOP(OCC)OCC
not listed: [5] | [8]
inactive: all other assays above

Cl/C=C/Cl
not listed: [5] | [8] | [9]
inactive: all other assays above

Cc1ccccc1C(=O)Nc1cccc(OC(C)C)c1
active: [6] 2.89 µM
not listed: [4]
inactive: all other assays above

CCSC(C)CC1CC(=O)C(C(CC)=NOC/C=C/Cl)=C(O)C1 (stereo not given)
active: [6] 5.61 µM
not listed: [5] | [7] | [9]
inactive: all other assays above

Fc1ccc(C2(Cn3cncn3)OC2c2ccccc2Cl)cc1 (stereo not given)
active: [6] 3.04 µM
not listed: [5] | [7] | [8]
inactive: all other assays above

O=C(Nc1ccc2[nH]ccc2c1)c1cc2cc(F)ccc2n1Cc1cccc(F)c1
active: [2] 18.3 µM | [3] 20.7 µM | [5] 17.3 µM | [7] 13.9 µM | [6] 2.75 µM
inactive: [1] | [8] | [9]

O=C(O)Cc1ccccc1
inactive: [1] | [2] | [3] | [4] | [6]

CCOP(=S)(OCC)Oc1nc(Cl)c(Cl)cc1Cl
active: [4] 100 µM | [6] 5.24 µM
not listed: [5] | [9]
inactive: all other assays above
